Hits are enriched below; roughly 17% of the tested compounds scored in any of these assays.
DT40 TDP1 no CPT: qHTS for Inhibitors of human tyrosyl-DNA phosphodiesterase 1 (TDP1): qHTS in cells in absence of CPT | DT40 Tdp1-/- hTDP1 cells, no CPT, ATP luminescence, 48 h | Potency, µM (series often up to 46.2 µM), usual class: inhibitors | 15% of 420,000 active | AID 686978, 2013; further: nearly all actives have a fitted effect of over 55% in size
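Seeded 400 DT40-hTDP1 cells/well (vehicle DMSO, no 20 nM CPT); pinned compounds; ≥48 hr at 37 °C; CellTiter-Glo luminescence as viability measure.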
ClpP mod: qHTS Assay for Activators of ClpP | ATP-dependent Clp protease proteolytic subunit (Bacillus subtilis (strain 168)), P80244 | purified B. subtilis ClpP, FRET peptide cleavage, 20 min | Potency, µM (titrated, usually from 57.5 µM) | 1.9% of 340,000 active | AID 651965, 2013; active means well fitted falling curve with a large enough effect; inconclusive means small, poorly fitted or top-dose-only effect; inactive means no such curve, though single readings can be large or run the other way; further: the source files actives as falling curves though it sought activators and does not explain the sign; nearly all actives have a fitted effect of over 65% in size
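ClpP 10 microg/mL final, pH 8 Tris/KCl buffer with BSA, glycerol, Tween-20; compound pinned in; FRET-FV substrate; RT 20 min; Ex320/Em430; ΔFRET vs ADEP 5.8 microM, DMSO, no enzyme.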
TDP1 cell CPT: qHTS for Inhibitors of human tyrosyl-DNA phosphodiesterase 1 (TDP1): qHTS in cells in presence of CPT | Potency, µM (highest dose often 46.2 µM), hits mostly inhibitors | AID 686979, 2013 | 12% of 420,000 active | chicken DT40 Tdp1-/-;hTDP1 cells + 20 nM CPT, ATP luminescence, 48 h; further: nearly all actives have a fitted effect of over 55% in size
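Chicken DT40 Tdp1-/- cells stably complemented with human TDP1 were seeded at 400 cells/well in medium containing 20 nM camptothecin, exposed to pin-transferred compounds, and grown at 37 °C for at least 48 hr. Viability was read as ATP luminescence.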
TDP1 inh: qHTS Assay for Inhibitors of Tyrosyl-DNA Phosphodiesterase (TDP1); Tyrosyl-DNA phosphodiesterase 1 (Homo sapiens), Q9NUW8; recombinant TDP1, AlphaScreen DNA substrate cleavage; Potency, µM (top dose mostly 130 µM), most hits filed as inhibitors; 0.28% of 350,000 active; further: nearly all actives have a fitted effect of over 40% in size
Target sequence (Q9NUW8 whole entry, looked up): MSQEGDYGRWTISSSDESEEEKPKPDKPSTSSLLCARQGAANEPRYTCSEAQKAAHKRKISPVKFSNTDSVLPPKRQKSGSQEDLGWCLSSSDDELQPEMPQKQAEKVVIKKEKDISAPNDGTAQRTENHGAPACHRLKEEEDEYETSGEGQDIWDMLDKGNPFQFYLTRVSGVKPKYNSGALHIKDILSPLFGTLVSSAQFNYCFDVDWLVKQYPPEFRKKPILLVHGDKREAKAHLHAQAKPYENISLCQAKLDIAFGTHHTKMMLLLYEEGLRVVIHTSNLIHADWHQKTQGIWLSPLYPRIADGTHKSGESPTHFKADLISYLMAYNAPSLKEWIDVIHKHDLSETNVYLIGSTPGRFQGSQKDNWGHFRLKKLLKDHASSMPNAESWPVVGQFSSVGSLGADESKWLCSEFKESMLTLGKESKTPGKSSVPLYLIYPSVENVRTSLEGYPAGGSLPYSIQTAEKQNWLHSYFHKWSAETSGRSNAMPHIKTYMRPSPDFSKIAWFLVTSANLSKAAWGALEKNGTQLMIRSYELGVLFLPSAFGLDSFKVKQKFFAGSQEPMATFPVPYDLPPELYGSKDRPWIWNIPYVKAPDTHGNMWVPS
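Recombinant E. coli-expressed Tdp1 (1 nM) preincubated with compound 15 min at RT, then 5'-biotin/3'-phosphotyrosine-FITC DNA substrate (15 nM) added for 5 min. AlphaScreen beads (10 ug/ml) added, 10 min RT; tyrosine-FITC cleavage read as signal loss.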
Numbers stand for hits; n = inactive; u = inconclusive; x = no result given; [ ] = dose if it differs, or a comment. Unless noted, the call rests on the fitted dose curve; in most records, active means well fitted curve in the direction sought with a large enough effect; inconclusive means small, poorly fitted or top-dose-only effect, or another doubt; inactive means no such curve, though single readings can be large; an effect the other way counts as inactive or inconclusive.

SMILES | DT40 TDP1 no CPT | ClpP mod | TDP1 cell CPT | TDP1 inh
COC(=O)c1c(NC(=O)c2ccco2)sc(C)c1C | n | n | n | n
O=C(c1cc(COc2ccc(-n3cncn3)cc2)on1)N1CCCC1 | n | n | n | x
Cc1cc(C)cc(NC(=O)CSc2nc3c([nH]c4ccccc43)c(=O)n2-c2ccc(F)cc2)c1 | 21µM | n | 8.2µM | n
CCCNC(=O)C1(C)CCN(CCOc2ccc(Cl)cc2)C1 (stereo not given) | n | n | n | x
CCN1C(=O)[C@H]2[C@@H](c3ccc(C(F)(F)F)cc3)N[C@]3(CCCN(Cc4ccco4)C3=O)[C@H]2C1=O | 16µM | n | 23µM | x
COc1cc(/C=N/NC(=S)NC2CC3CC2C2C=CCC32)ccc1O (stereo not given) | 15µM | x | u | n
Cc1cc(/C=C2\SC(=Nc3ccccc3)NC2=O)c(C)n1-c1ccc(S(N)(=O)=O)cc1 | 2.59µM | n | 5.17µM | n
C/C=C1\NC(=O)[C@H](C)NC(=O)[C@@H](NC(=O)[C@@H](Cc2ccc(O)cc2)NC(=O)[C@@H](NC(=O)/C(C)=C/C)C(C)C)[C@@H](C)OC(=O)[C@H](CCCCc2ccc(O)cc2)NC(=O)[C@@H](CCC(=O)O)NC1=O | n | n | n | n
CCN(Cc1ccncc1)C(=O)c1cc(COc2ccc(F)cc2Cl)on1 | u | n | 16µM | n
COc1cccc(C2N=C(c3ccccc3C)NO2)c1OC (stereo not given) | n | x | n | n
CCc1ccc(CNC(=O)c2ccc(-c3nc(CS(=O)(=O)c4ccccc4)c(C)o3)cc2)cc1 | u | u | 15µM | n
Cc1c(CCC(=O)NCCc2ccccc2F)c(=O)oc2cc(O)ccc12 | u | n | u | n
Nc1ccccc1/C=C/c1ccnc2ccccc12 | 3.2µM | n | 5µM | x
O=[N+]([O-])c1ccccc1CN1CCN(Cc2ccccn2)CC1 | u | x | 26µM | n
Cc1ccc(NC(=O)CSc2nsc(SCC(=O)Nc3ccc(C)cc3C)c2C#N)c(C)c1 | u | x | u | n
Cc1nc2ccccc2n1CCc1nc2c3ccccc3nc(SCC(=O)Nc3cccc(C(F)(F)F)c3)n2n1 | u | n | u | n
O=C(NCC1CCCO1)C(c1ccc(F)cc1)N(C(=O)Cn1nnc(-c2ccc(F)cc2)n1)c1cccc(O)c1 (stereo not given) | 9.2µM | x | u | n
Cc1nn(CC(O)COc2ccc3c(c2)CCC3)c(C)c1C (stereo not given) | 21µM | n | u | n
COc1cc(-c2cc3nc(NCc4ccco4)ccn3n2)cc(OC)c1OC | 12µM | n | 21µM | x
Cc1ccc2nc(NC(=O)c3ccc(OCC4CCCO4)cc3)sc2c1 (stereo not given) | 15µM | x | 13µM | n
Cc1cccc(-n2ccnc2SCC(=O)Nc2ccc3c(c2)OCCO3)c1 | u | n | u | n
COc1cccc(NC(=O)Cn2c(=O)n(-c3ccc(CC(=O)NCC4CCCO4)cc3)c(=O)c3ccccc32)c1 (stereo not given) | u | n | n | n
Cc1cc(C)c(Cn2c3ccccc3c3cnn(CC(=O)NCCC4=CCCCC4)c(=O)c32)c(C)c1 | 16µM | n | 21µM | n
O=C(NCC(=O)N(c1ccccc1)C(C(=O)NC1CCCCC1)c1cccnc1)c1cccs1 (stereo not given) | n | x | n | n
CC1CCc2cc(F)ccc2N1S(=O)(=O)c1ccc(Cl)nc1 (stereo not given) | u | n | 14.6µM | n
SMILES | DT40 TDP1 no CPT | ClpP mod | TDP1 cell CPT | TDP1 inh
COCCCNC(=S)N1CCCN(c2nc3cc(C)ccc3cc2C#N)CC1 | u | n | u | n
N#Cc1c2ccc(O)cc2n2ccccc12 | 8.2µM | n | u | n
O=C(O)c1ccc(C2SCC(=O)N2Cc2ccccc2)cc1 (stereo not given) | n | u | n | n
CCCCn1cnc2c(c(CC#N)nn2-c2ccccc2)c1=N | n | n | n | x
O=C(Cc1cccs1)NNC(=S)NC(=O)c1ccc(F)c(F)c1 | u | n | 21µM | n
CCCC1=Nc2cc(C(=O)NCCOC)ccc2Sc2ccccc21 | 0.58µM | n | u | n
Cc1ccc(C(C(=O)NC2CCCCC2)N(C(=O)CCCC(=O)Nc2ccccn2)c2ccc3c(c2)OCCO3)cc1 (stereo not given) | n | n | n | n
Cc1ccc(NC(=O)C2CCCN(S(=O)(=O)c3c(C)nn(C)c3C)C2)c(C)c1 (stereo not given) | u | n | u | n
O=C(O)CSc1nc(-c2cccs2)cc(C(F)(F)F)n1 | n | x | n | n
O=C(OCC#CCSc1nnc(-c2cccc3ccccc23)o1)c1ccco1 | n | 28.2µM | n | n
CCOc1ccc(N=c2scc(-c3ccccc3)n2CCO)cc1 | 23µM | n | 16µM | n
C=CCNC(=S)N1CCC(C(=O)c2ccc(C)cc2)CC1 | u | n | 26µM | x
COc1ccc(NC(=O)Cn2nnc(-c3ccccc3NS(=O)(=O)c3ccc(OC)cc3)n2)cc1 | u | n | u | n
COc1cccc(CNC(=O)CCc2c(C)c3cc4c(C)coc4c(C)c3oc2=O)c1 | u | n | u | n
Cc1cccc(CN(C)C[C@H]2OCc3cnnn3CCCC(=O)N([C@@H](C)CO)C[C@@H]2C)c1 | n | n | n | x
COc1ccc(CC(=O)Nc2sc3c(c2C(=O)Nc2cccc(C)c2)CCCCC3)cc1 | u | n | u | n[12.3 µM]
Cc1sc2nc(COC(=O)c3ccc(N4CCCC4)c([N+](=O)[O-])c3)[nH]c(=O)c2c1C | u | n | n | n
Cc1cc(C(=O)NCc2cc(C)n(C)n2)sc1-c1ccccc1 | 21µM | 25µM | 13µM | n
COC(=O)c1ccc2cc(OC)cc([N+](=O)[O-])c2n1 | n | n | n | x
COc1cccc(CNC(=O)CCc2c(C)nc3c4c(C)cc(C)nc4nn3c2C)c1 | 23µM | n | u | n
CC(C)(C)c1ccc(-c2noc(CCC(=O)Nc3cccc(Cl)c3)n2)cc1 | u | n | u | n
FC(F)(F)c1ccccc1-c1nc(NC2CC2)c2ccccc2n1 | n | x | n | x
COCCNC(=O)CCc1nnc(C2(c3ccc(Cl)cc3)CCC2)o1 | n | n | n | n
CCCCCCSc1ccc([C@@H]2[C@H]3C(=O)N(CC)C(=O)[C@H]3[C@]3(C(=O)OC)CCCN23)cc1 | u | n | 21µM | n
Cn1c(N)c(C(=O)COC(=O)c2ncc(Cl)c(Cl)c2Cl)c(=O)n(C)c1=O | n | x | n | n
COc1ccc(Cl)cc1C(=O)NC(=S)Nc1cc(-c2nc3ccccc3[nH]2)ccc1C | 15µM | u | u | n
CCOC(=O)c1cnc(-n2nc(C)cc2C)nc1Nc1ccc(OC)cc1 | 11.6µM | n | 8.2µM | n

High-throughput results: PubChem BioAssay, National Center for Advancing Translational Sciences (NCATS)
